Experimental data published in PubChem BioAssay (EPA / NIEHS).
Inconclusive results are not listed. Active and inactive are the calls of the source. Rule for the calls, unless noted: active = hit-call score of the fitted dose curve at least 0.9, where 1 is the maximum; inactive = score below 0.9.

Columns and labels:
[1] = target: Oxysterols receptor LXR-beta (Homo sapiens) (UniProt P55055); test: ATG_LXRb_TRANS: Attagene TRANS-FACTORIAL HepG2 Assay for human Liver X Receptor beta (LXRb) (AID 2282981; active = hit-call score of the fitted dose curve at least 0.9, where 1 is the maximum); settings: HepG2 Attagene TRANS GAL4-LXRb reporter, mRNA
Chain of Oxysterols receptor LXR-beta (Homo sapiens) (P55055 whole entry, looked up, the tested form may be a part): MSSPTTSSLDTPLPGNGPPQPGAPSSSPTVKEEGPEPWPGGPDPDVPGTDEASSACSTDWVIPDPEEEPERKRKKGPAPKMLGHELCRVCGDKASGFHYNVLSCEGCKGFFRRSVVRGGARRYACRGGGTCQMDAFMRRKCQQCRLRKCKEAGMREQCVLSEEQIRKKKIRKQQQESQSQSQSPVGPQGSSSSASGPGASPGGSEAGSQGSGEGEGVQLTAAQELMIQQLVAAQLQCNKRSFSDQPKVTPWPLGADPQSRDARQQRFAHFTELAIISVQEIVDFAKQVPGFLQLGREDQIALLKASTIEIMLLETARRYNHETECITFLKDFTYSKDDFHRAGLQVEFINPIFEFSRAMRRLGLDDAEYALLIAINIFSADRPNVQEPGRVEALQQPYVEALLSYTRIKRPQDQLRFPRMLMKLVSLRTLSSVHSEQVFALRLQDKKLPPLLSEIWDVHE
Procedure, shortened: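 Measures induction of a Gal4-driven reporter transcript in HepG2 cells expressing an exogenous LXRb-Gal4 fusion. Cells are exposed to compound for 24 h before RNA isolation and RT-PCR with capillary electrophoresis detection.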

[2] = target: Hepatocyte nuclear factor 4-alpha (Homo sapiens) (UniProt P41235); test: ATG_HNF4a_TRANS: Attagene TRANS-FACTORIAL HepG2 Assay for human Hepatocyte Nuclear Factor 4 alpha (HNF4a) (AID 2282982; active = hit-call score of the fitted dose curve at least 0.9, where 1 is the maximum); settings: HepG2 HNF4a transactivation reporter, mRNA readout
Chain of Hepatocyte nuclear factor 4-alpha (Homo sapiens) (P41235 whole entry, looked up, the tested form may be a part): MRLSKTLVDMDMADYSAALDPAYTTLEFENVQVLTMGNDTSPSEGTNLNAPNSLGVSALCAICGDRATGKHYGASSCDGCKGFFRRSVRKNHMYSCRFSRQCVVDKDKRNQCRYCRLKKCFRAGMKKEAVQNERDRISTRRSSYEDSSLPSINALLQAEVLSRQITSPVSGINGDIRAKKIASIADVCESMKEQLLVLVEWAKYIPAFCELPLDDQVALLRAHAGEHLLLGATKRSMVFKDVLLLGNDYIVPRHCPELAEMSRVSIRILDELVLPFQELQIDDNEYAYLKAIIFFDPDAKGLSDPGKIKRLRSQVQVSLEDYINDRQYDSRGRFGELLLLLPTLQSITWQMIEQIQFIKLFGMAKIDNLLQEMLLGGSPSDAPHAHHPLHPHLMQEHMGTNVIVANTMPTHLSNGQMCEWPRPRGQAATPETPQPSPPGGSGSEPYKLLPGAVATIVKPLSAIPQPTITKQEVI
Procedure, shortened: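 In this trans-factorial format, a chimeric HNF4a-GAL4 fusion drives a GAL4-UAS reporter in transfected HepG2 liver cells. After 24 h treatment, reporter mRNA induction is measured by RT-PCR with capillary electrophoresis, relative to DMSO.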

[3] = ATG_M_06_TRANS: Attagene TRANS-FACTORIAL HepG2 Assay for M06 Transcription Factor (Internal Marker) (AID 2282983; active = hit-call score of the fitted dose curve at least 0.9, where 1 is the maximum); settings: HepG2 Attagene TRANS M06 internal marker reporter
Procedure, shortened: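 Background control endpoint: reporter mRNA from transiently transfected HepG2 after 24 h dosing, detected by RT-PCR with capillary electrophoresis fluorescence. Analysed for gain versus DMSO.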

[4] = ATG_M_32_TRANS: Attagene TRANS-FACTORIAL HepG2 Assay for M32 Transcription Factor (Internal Marker) (AID 2282984; active = hit-call score of the fitted dose curve at least 0.9, where 1 is the maximum;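 note: transcript level of a background control reporter unit measured by RT-PCR and capillary electrophoresis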); settings: HepG2 Attagene TRANS M32 internal marker reporter
Procedure, shortened: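 After 24 h dosing of transfected HepG2 cells, total RNA was reverse-transcribed, reporter sequences PCR-amplified, 6-FAM labelled by primer extension and HpaI-digested before capillary electrophoresis. Signal increase over DMSO was fitted.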

[5] = target: Nuclear receptor subfamily 4 group A member 2 (Homo sapiens) (UniProt P43354); test: ATG_NURR1_TRANS: Attagene TRANS-FACTORIAL HepG2 Assay for human Nuclear Receptor Related Protein 1 (NURR1) (AID 2282985; active = hit-call score of the fitted dose curve at least 0.9, where 1 is the maximum); settings: HepG2 Attagene TRANS reporter, mRNA readout
Chain of Nuclear receptor subfamily 4 group A member 2 (Homo sapiens) (P43354 whole entry, looked up, the tested form may be a part): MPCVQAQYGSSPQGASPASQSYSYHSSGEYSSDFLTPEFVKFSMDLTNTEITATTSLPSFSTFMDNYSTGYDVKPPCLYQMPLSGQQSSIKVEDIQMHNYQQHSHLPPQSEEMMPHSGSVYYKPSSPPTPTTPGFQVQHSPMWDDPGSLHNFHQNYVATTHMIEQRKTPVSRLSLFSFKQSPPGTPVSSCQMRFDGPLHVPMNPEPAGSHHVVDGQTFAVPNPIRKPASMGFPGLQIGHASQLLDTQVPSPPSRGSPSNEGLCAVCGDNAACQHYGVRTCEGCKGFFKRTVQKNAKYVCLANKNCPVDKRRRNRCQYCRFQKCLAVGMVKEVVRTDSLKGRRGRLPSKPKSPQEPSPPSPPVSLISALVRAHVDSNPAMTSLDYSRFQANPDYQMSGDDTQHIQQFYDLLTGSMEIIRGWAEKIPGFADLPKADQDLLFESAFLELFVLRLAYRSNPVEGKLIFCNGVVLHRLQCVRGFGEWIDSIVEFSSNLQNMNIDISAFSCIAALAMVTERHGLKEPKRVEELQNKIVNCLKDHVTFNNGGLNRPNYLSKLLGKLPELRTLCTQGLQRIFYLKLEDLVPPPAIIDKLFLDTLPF
Procedure, shortened: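 Chimeric NR-Gal4 fusion activity measured in HepG2 after 24 h treatment. Reporter transcripts detected by RT-PCR and capillary electrophoresis fluorescence; positive-direction curve fitting against DMSO.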

[6] = target: Transcriptional activator Myb (Homo sapiens) (UniProt P10242); test: ATG_Myb_CIS: Attagene CIS-FACTORIAL HepG2 Assay for human Myeloblastosis (Myb) Proto-Oncogene Transcription Factor (AID 2282986); settings: HepG2 Attagene CIS-FACTORIAL Myb reporter transcription; actives raise or lower the signal
Chain of Transcriptional activator Myb (Homo sapiens) (P10242 whole entry, looked up): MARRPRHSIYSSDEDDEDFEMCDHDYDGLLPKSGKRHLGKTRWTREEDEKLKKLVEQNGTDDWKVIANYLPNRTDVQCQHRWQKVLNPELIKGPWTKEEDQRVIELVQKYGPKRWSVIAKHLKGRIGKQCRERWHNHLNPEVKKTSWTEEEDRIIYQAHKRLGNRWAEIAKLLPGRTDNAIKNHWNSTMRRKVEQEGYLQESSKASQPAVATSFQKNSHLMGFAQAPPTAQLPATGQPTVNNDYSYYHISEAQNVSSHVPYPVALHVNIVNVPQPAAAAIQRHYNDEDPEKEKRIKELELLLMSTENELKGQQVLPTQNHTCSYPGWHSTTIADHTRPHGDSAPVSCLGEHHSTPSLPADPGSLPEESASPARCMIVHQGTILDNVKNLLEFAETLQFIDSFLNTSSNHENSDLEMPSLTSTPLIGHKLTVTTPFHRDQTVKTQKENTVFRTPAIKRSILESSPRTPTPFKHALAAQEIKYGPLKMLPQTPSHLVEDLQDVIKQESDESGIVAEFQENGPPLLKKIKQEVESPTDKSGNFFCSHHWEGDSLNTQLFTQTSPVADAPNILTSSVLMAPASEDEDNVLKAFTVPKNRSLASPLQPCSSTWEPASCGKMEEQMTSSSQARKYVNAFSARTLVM
Procedure, shortened: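 HepG2 cells were transiently transfected with cis-regulated multiple reporter transcription units reflecting endogenous Myb activity, then exposed to compound for 24 hours. Reporter mRNA was measured by RT-PCR with capillary electrophoresis; bidirectional fitting versus DMSO baseline.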

[7] = target: Nuclear respiratory factor 1 (Homo sapiens) (UniProt Q16656); test: ATG_NRF1_CIS: Attagene CIS-FACTORIAL HepG2 Assay for human Nuclear Respiratory Factor 1 (NRF1) Orphan Gene (AID 2282987); settings: HepG2 NRF1 cis-element reporter, Attagene multiplex; actives raise or lower the signal
Chain of Nuclear respiratory factor 1 (Homo sapiens) (Q16656 whole entry, looked up): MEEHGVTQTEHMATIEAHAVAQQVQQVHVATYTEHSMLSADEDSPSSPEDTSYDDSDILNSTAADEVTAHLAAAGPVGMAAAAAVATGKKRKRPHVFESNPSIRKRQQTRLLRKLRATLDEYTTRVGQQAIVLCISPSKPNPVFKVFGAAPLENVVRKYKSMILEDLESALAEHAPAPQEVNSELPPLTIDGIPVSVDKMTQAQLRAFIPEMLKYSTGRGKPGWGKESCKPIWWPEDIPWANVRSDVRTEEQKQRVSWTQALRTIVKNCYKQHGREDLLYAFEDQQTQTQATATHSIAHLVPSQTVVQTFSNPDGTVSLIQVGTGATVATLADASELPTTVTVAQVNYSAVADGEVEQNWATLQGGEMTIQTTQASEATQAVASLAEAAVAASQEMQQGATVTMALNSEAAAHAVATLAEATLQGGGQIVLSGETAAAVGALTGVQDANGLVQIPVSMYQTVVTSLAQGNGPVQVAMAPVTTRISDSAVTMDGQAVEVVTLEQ
Procedure, shortened: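 HepG2 cells transiently transfected with multiple reporter transcription units under cis-regulatory promoter control, so endogenous transcription-factor activity is read. After 24 h compound exposure, reporter mRNA quantified by RT-PCR, fluorescent labelling, HpaI digestion and capillary electrophoresis; bidirectional fitting versus DMSO.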

[8] = ATG_NFI_CIS: Attagene CIS-FACTORIAL HepG2 Assay for human Nuclear Factor I (NFI) (AID 2282989); settings: HepG2 cis-regulatory reporter, NFI response element transcription; actives raise or lower the signal
Procedure, shortened: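 After transient transfection of HepG2 with cis-promoter reporter constructs and 24 h dosing, RNA is reverse-transcribed, amplified, 6-FAM end-labelled and HpaI-digested before capillary analysis. Bidirectional curve fitting against DMSO.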

[9] = target: Myc proto-oncogene protein (Homo sapiens) (UniProt P01106); test: ATG_Myc_CIS: Attagene CIS-FACTORIAL HepG2 Assay for human Myelocytomatosis (Myc) Proto-Oncogene Transcription Factor (AID 2282990); settings: HepG2, Attagene cis-reporter transcription factor activity; actives raise or lower the signal
Chain of Myc proto-oncogene protein (Homo sapiens) (P01106 whole entry, looked up): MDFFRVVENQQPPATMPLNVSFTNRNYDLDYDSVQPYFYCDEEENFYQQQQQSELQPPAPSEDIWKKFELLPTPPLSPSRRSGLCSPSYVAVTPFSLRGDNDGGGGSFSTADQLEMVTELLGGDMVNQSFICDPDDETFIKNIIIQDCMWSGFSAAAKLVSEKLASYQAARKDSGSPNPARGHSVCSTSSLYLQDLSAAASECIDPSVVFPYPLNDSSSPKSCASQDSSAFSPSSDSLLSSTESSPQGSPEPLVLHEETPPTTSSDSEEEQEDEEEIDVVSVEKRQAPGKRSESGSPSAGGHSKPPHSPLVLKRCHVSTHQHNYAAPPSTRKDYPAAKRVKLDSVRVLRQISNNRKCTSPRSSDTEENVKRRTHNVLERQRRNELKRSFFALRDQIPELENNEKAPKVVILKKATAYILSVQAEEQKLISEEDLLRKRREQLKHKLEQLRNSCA
Procedure, shortened: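 HepG2 cells transiently transfected with multiple cis-promoter-driven reporter transcription units, so endogenous TF activity is read. After 24 h compound exposure, reporter mRNA was quantified by RT-PCR, 6-FAM labelling, HpaI digestion and capillary electrophoresis; bidirectional fit versus DMSO.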

[10] = ATG_NF_kB_CIS: Attagene CIS-FACTORIAL HepG2 Assay for human Nuclear Factor Kappa B (NF-kB) (AID 2282991); settings: HepG2 Attagene cis-factorial NF-kB reporter mRNA; actives raise or lower the signal
Procedure, shortened: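 HepG2 cells transiently transfected with multiplexed cis-element reporter units measuring endogenous transcription factor activity; reporter mRNA read 24 h after dosing by RT-PCR, fluorescent labelling, HpaI digestion and capillary electrophoresis. Bidirectional fit against DMSO baseline.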

[11] = ATG_NRF2_ARE_CIS: Attagene CIS-FACTORIAL HepG2 Assay for human Nuclear Factor Erythroid 2 Related Factor 2 (NFR2) response to Antioxidant Response Elements (ARE) (AID 2282992); settings: HepG2 Attagene ARE/NRF2 reporter, transcription factor activity; actives raise or lower the signal
Procedure, shortened: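 Using transiently transfected HepG2 cells exposed for 24 h, reporter mRNA levels were determined by RT-PCR with fluorescent primer extension and capillary electrophoresis, analysed for gain or loss of signal against DMSO.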

[12] = ATG_Oct_MLP_CIS: Attagene CIS-FACTORIAL HepG2 Assay for human Octamer-Binding Transcription Factor (Oct) (AID 2282993); settings: HepG2 Attagene cis-factorial Oct reporter, mRNA; actives raise or lower the signal
Procedure, shortened: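 Cells of the HepG2 line express promoter-controlled reporter sequences whose mRNA levels, after 24 h treatment, are measured by RT-PCR and capillary electrophoresis. Increases and decreases are scored relative to DMSO.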

[13] = BSK_3C_TissueFactor: BioMAP Diversity Plus: 3C Assay for Tissue Factor Biomarker Activity (AID 2282997); settings: BioMAP 3C HUVEC, tissue factor biomarker readout; actives raise or lower the signal
Procedure, shortened: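 After a 24 h chemical exposure of primary human umbilical vein endothelial cells, Tissue Factor levels were quantified by ELISA.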

[14] = BSK_3C_uPAR: BioMAP Diversity Plus: 3C Assay for Urokinase-type plasminogen activator receptor (uPAR) Biomarker Activity (AID 2282998); settings: BioMAP 3C HUVEC, uPAR biomarker ELISA; actives raise or lower the signal
Procedure, shortened: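 Endothelial primary cells of human umbilical vein origin received test chemical; 24 h later uPAR was assayed by ELISA. Fitting was bidirectional, DMSO as negative control.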

[15] = BSK_3C_VCAM1: BioMAP Diversity Plus: 3C Assay for Vascular cell adhesion molecule 1 (VCAM1) Biomarker Activity (AID 2282999); settings: BioMAP 3C HUVEC, VCAM1 ELISA, cytokine-stimulated; actives raise or lower the signal
Procedure, shortened: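 Vascular primary endothelium (human umbilical vein) was exposed to chemicals and assayed 24 h later. VCAM-1 levels came from ELISA, with DMSO serving as baseline for bidirectional fitting.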

[16] = target: Bile acid receptor (Homo sapiens) (UniProt Q96RI1); test: ATG_FXR_TRANS: Attagene TRANS-FACTORIAL HepG2 Assay for Farnesoid X Receptor (FXR) (AID 2282979; active = hit-call score of the fitted dose curve at least 0.9, where 1 is the maximum;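 note: hits raise reporter mRNA above DMSO so AC50 marks FXR activation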); settings: HepG2 Attagene TRANS FXR-GAL4 reporter transcription
Chain of Bile acid receptor (Homo sapiens) (Q96RI1 whole entry, looked up, the tested form may be a part): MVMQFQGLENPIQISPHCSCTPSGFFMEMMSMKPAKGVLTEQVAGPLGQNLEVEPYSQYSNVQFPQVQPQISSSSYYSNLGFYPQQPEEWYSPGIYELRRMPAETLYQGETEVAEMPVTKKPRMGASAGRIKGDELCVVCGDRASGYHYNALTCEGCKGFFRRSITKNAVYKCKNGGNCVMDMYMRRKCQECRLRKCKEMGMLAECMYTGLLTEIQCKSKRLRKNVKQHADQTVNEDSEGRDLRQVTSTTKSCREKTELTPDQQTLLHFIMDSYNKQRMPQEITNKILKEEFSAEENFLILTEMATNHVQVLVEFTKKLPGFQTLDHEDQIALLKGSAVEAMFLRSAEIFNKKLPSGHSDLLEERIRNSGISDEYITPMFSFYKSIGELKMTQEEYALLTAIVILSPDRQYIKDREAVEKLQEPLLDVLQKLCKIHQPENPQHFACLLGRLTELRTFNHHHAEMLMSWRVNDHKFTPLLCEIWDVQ
Procedure, shortened: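 Transient transfection of HepG2 with multiplexed GAL4-UAS reporter units; exogenous FXR-GAL4 chimera. Dose 24 h → TriZol RNA → oligo(dT) RT → PCR, 6-FAM primer extension, HpaI cut → CE. Gain vs DMSO.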

[17] = target: Cellular tumor antigen p53 (Homo sapiens) (UniProt P04637); test: ATG_p53_CIS: Attagene CIS-FACTORIAL HepG2 Assay for human p53 Transcription Factor (AID 2282994); settings: HepG2 p53 cis-element reporter, Attagene mRNA; actives raise or lower the signal
Chain of Cellular tumor antigen p53 (Homo sapiens) (P04637 whole entry, looked up, the tested form may be a part): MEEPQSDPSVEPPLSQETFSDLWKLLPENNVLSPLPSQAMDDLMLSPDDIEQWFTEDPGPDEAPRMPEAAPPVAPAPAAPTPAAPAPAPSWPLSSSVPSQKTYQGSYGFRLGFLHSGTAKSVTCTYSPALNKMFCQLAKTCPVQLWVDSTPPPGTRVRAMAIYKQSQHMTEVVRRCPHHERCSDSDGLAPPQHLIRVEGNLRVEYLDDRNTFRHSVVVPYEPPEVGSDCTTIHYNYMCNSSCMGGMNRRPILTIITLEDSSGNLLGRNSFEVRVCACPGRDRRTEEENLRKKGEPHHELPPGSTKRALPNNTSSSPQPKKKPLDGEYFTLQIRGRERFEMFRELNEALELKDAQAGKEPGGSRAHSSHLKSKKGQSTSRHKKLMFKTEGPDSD
Procedure, shortened: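 In HepG2 cells, reporter transcription units under cis-regulatory promoters were transiently introduced. Following 24 h treatment, RNA was processed to labelled, digested cDNA fragments read by capillary electrophoresis; fitting was bidirectional versus DMSO.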

[18] = target: Oxysterols receptor LXR-alpha (Homo sapiens) (UniProt Q13133); test: ATG_LXRa_TRANS: Attagene TRANS-FACTORIAL HepG2 Assay for human Liver X Receptor alpha (LXRa) (AID 2282980; active = hit-call score of the fitted dose curve at least 0.9, where 1 is the maximum); settings: HepG2 Attagene TRANS reporter, LXRa transactivation
Chain of Oxysterols receptor LXR-alpha (Homo sapiens) (Q13133 whole entry, looked up, the tested form may be a part): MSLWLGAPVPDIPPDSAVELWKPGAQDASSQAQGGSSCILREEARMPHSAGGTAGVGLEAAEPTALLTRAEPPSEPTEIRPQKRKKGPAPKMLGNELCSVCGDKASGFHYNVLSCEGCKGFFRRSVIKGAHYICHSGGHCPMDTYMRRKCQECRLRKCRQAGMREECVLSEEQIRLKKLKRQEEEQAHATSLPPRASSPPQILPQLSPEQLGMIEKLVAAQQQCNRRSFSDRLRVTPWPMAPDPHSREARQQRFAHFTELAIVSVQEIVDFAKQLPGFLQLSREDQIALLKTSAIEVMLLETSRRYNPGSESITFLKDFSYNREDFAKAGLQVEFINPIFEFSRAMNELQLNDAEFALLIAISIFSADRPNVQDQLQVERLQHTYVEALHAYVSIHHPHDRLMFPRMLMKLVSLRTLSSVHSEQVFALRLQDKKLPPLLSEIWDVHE
Procedure, shortened: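 Transfect HepG2 with GAL4-UAS multiplex reporter constructs (TRANS format, chimeric receptor-GAL4); treat 24 h; extract RNA, reverse-transcribe, PCR-amplify, FAM-label, HpaI-digest; resolve fragments by capillary electrophoresis. Upward response vs DMSO.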

Measured: AC50

Nc1cc2c3c(c1)C(c1ccccc1)=N[C@@H](NC(=O)c1cccnc1)C(=O)N3CC2
active: [12] 52.9 µM
not listed: [16] | [17] | [18]
inactive: all other assays above

CSC(C)(C)C=NO
inactive: [3] | [5] | [6] | [7] | [8] | [9] | [12] | [13] | [15]

CCCCC(CC)COP(=O)(Oc1ccccc1)Oc1ccccc1 (centres undefined)
active: [5] 21.8 µM | [6] 143 µM | [7] 173 µM | [8] 158 µM | [9] 143 µM | [10] 159 µM | [11] 12.2 µM | [12] 87.1 µM | [13] 9.63 µM | [14] 12.1 µM | [15] 20 µM
inactive: [16] | [2] | [3] | [4]

O=P(OCC(Br)CBr)(OCC(Br)CBr)OCC(Br)CBr (centres undefined)
inactive: [3] | [6] | [8] | [9] | [10] | [12] | [17] | [13]
active: [7] 18.6 µM | [11] 23.4 µM | [15] 17.4 µM

C=C(C)C(=O)OCC1CO1 (centres undefined)
active: [11] 42.9 µM
not listed: [1] | [13] | [14] | [15] | [16] | [18]
inactive: all other assays above

N#C/C=C/c1ccccc1
not listed: [1] | [11] | [13] | [14] | [15] | [16] | [18]
inactive: all other assays above

CC1(C)CN=C(NN=C(/C=C/c2ccc(C(F)(F)F)cc2)/C=C/c2ccc(C(F)(F)F)cc2)NC1
inactive: [16] | [5] | [6] | [9] | [10] | [17]
active: [7] 18 µM | [8] 15.4 µM | [11] 3.06 µM | [12] 20.8 µM

O=[N+]([O-])c1ccccc1
not listed: [2] | [4] | [5] | [14] | [16] | [18]
inactive: all other assays above

O=C(O)C(F)(F)OC(F)(F)C(F)(F)OC(F)(F)C(=O)O
not listed: [1] | [2] | [5] | [18]
inactive: all other assays above

O=C(O)C(Cl)Cl
inactive: [18] | [3] | [6] | [7] | [8] | [9] | [12] | [13] | [15]

CCC1(c2ccccc2)C(=O)N=C(O)NC1=O (centres undefined)
not listed: [4] | [5] | [16] | [18]
inactive: all other assays above

O=NN1CCCC1
not listed: [3] | [5] | [13] | [14] | [15] | [16]
inactive: all other assays above

CO/N=C(/C(=O)OC)c1ccccc1COc1ccccc1C
active: [11] 3.96 µM | [12] 21.9 µM
inactive: [16] | [3] | [4] | [6] | [7] | [8] | [9] | [10] | [17]

ClC(Cl)(Cl)c1ccccc1
not listed: [2] | [4] | [10] | [11] | [14] | [16] | [18]
inactive: all other assays above

Cc1ccc([N+](=O)[O-])cc1C
not listed: [1] | [5] | [17] | [18]
inactive: all other assays above

NNC(N)=S
not listed: [2] | [4] | [5] | [13] | [14] | [15] | [18]
inactive: all other assays above

CCNc1nc(Cl)nc(NC(C)(C)C)n1
not listed: [1] | [5] | [14] | [17] | [18]
inactive: all other assays above

O=C(O)CF
inactive: [2] | [3] | [4] | [5] | [6] | [7] | [8] | [9] | [11] | [12]

CCOS(=O)(=O)OCC
not listed: [2] | [5] | [10] | [16] | [18]
inactive: all other assays above

Nc1ccc(Cl)cc1
not listed: [1] | [2] | [10] | [11] | [14] | [16]
inactive: all other assays above

CCCCN(CC)C(=O)SCCC
not listed: [3] | [5] | [13] | [14] | [15] | [16] | [18]
inactive: all other assays above

Cc1cccc(N)c1
not listed: [5] | [11] | [16] | [18]
inactive: all other assays above
